# Measurements reported in PubChem BioAssay AID1159580 (chemical genetic matrix, 2015).
# Several values for one entry are separate records, joined by “and”; a condition that tells them apart may be missing. Equal values may be shown once. In all, about 5,500 compounds went through this assay and about 2,000 (36%) were called active. Inconclusive results (about 18%) are left out. The list shows a part of the results. Values without a mark were called inactive. Rule as the data show it: active = normalized growth mostly below about 0.91 (no sharp cut-off); inconclusive = no clear call, values can overlap the other calls; inactive = mostly above about 0.92.
# Assay: chemical genetic growth profiling, strain panel (AID 1159580);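 also: tested at 20 µM; growth read once vehicle control cultures reached saturation at 30 °C; 1 = growth at the plate median or of vehicle wells; lower values mean less growth of the strain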
# Conditions: S. cerevisiae deletion strains, growth OD
smiles,measurement,setting,value
C[C@@H]1CC[C@H]2C(C)(C)C3CC12CC[C@@]3(C)O (stereo partly specified),normalized growth,"locus YAL021C, strain ccr4, hits give low values",0.942
same,normalized growth,"locus YAL026C, strain drs2, hits give low values",0.918
same,normalized growth,"locus YAL030W, strain snc1, hits give low values",0.884 (active)
same,normalized growth,"locus YBL061C, strain skt5, hits give low values",0.754 (active)
same,normalized growth,"locus YBR009C, strain hhf1, hits give low values",0.658 (active)
same,normalized growth,"locus YBR021W, strain FUR4, hits give low values",0.935
same,normalized growth,"locus YBR023C, strain chs3, hits give low values",0.7 (active)
same,normalized growth,"locus YBR171W, strain sec66, hits give low values",0.962
same,normalized growth,"locus YBR229C, strain ROT2, hits give low values",1.02
same,normalized growth,"locus YBR231C, strain swc5, hits give low values",0.862 (active)
same,normalized growth,"locus YBR279W, strain paf1, hits give low values",0.907 (active)
same,normalized growth,"locus YCL011C, strain gbp2, hits give low values",0.811 (active)
same,normalized growth,"locus YCL016C, strain dcc1, hits give low values",0.859 (active)
same,normalized growth,"locus YCL029C, strain bik1, hits give low values",1.01
same,normalized growth,"locus YCL061C, strain MRC1, hits give low values",0.952
same,normalized growth,"locus YCL069W, strain vba3, hits give low values",0.977
same,normalized growth,"locus YCR088W, strain abp1, hits give low values",0.976
same,normalized growth,"locus YDL005C, strain med2, hits give low values",0.848 (active)
same,normalized growth,"locus YDL035C, strain GPR1, hits give low values",0.979
same,normalized growth,"locus YDL040C, strain nat1, hits give low values",0.952
same,normalized growth,"locus YDL074C, strain BRE1, hits give low values",0.913
same,normalized growth,"locus YDL101C, strain DUN1, hits give low values",0.988
same,normalized growth,"locus YDL185W, strain tfp1, hits give low values",0.99
same,normalized growth,"locus YDL192W, strain arf1, hits give low values",0.872 (active)
same,normalized growth,"locus YDR001C, strain nth1, hits give low values",1.01
same,normalized growth,"locus YDR101C, strain arx1, hits give low values",0.939
same,normalized growth,"locus YDR137W, strain rgp1, hits give low values",0.67 (active)
same,normalized growth,"locus YDR150W, strain NUM1, hits give low values",1.02
same,normalized growth,"locus YDR159W, strain sac3, hits give low values",0.603 (active)
same,normalized growth,"locus YDR162C, strain NBP2, hits give low values",1
same,normalized growth,"locus YDR195W, strain ref2",0.318 (active)
same,normalized growth,"locus YDR297W, strain sur2, hits give low values",0.906 (active)
same,normalized growth,"locus YDR318W, strain mcm21, hits give low values",0.95
same,normalized growth,"locus YDR334W, strain swr1, hits give low values",1
same,normalized growth,"locus YDR335W, strain msn5, hits give low values",0.928
same,normalized growth,"locus YDR388W, hits give low values",0.969
same,normalized growth,"locus YDR392W, strain spt3, hits give low values",0.301 (active)
same,normalized growth,"locus YDR502C, strain sam2, hits give low values",0.924
same,normalized growth,"locus YEL003W, strain gim4, hits give low values",0.848 (active)
same,normalized growth,"locus YEL037C, strain rad23, hits give low values",0.973
same,normalized growth,"locus YEL061C, strain CIN8 (second series), hits give low values",0.875 (active)
same,normalized growth,"locus YEL061C, strain CIN8, hits give low values",0.917 (active)
same,normalized growth,"locus YER015W, strain faa2, hits give low values",0.86 (active)
same,normalized growth,"locus YER016W, strain bim1, hits give low values",0.904 (active)
same,normalized growth,"locus YER110C, hits give low values",0.984
same,normalized growth,"locus YER111C, strain swi4, hits give low values",0.77 (active)
same,normalized growth,"locus YER155C, strain BEM2 (second series), hits give low values",0.74 (active)
same,normalized growth,"locus YER155C, strain BEM2, hits give low values",0.876 (active)
same,normalized growth,"locus YER167W, strain BCK2, hits give low values",0.948
same,normalized growth,"locus YFR010W, strain ubp6, hits give low values",0.863 (active)
same,normalized growth,"locus YGL078C, strain dbp3, hits give low values",0.955
same,normalized growth,"locus YGL086W, strain mad1, hits give low values",0.911 (active)
same,normalized growth,"locus YGL167C, strain pmr1, hits give low values",1.01
same,normalized growth,"locus YGL173C, strain kem1, hits give low values",0.795 (active)
same,normalized growth,"locus YGL227W, strain vid30, hits give low values",0.969
same,normalized growth,"locus YGL240W, strain doc1, hits give low values",0.805 (active)
same,normalized growth,"locus YGL248W, strain PDE1, hits give low values",0.968
same,normalized growth,"locus YGL253W, strain hxk2, hits give low values",0.897 (active)
same,normalized growth,"locus YGR135W, strain pre9, hits give low values",0.922
same,normalized growth,"locus YGR252W, strain gcn5, hits give low values",0.97
same,normalized growth,"locus YHR013C, strain ard1, hits give low values",0.961
same,normalized growth,"locus YHR027C, strain rpn1, hits give low values",0.888 (active)
same,normalized growth,"locus YHR030C, strain SLT2, hits give low values",0.93 and 0.993
same,normalized growth,"locus YHR079C, strain IRE1 (second series), hits give low values",1.02
same,normalized growth,"locus YHR079C, strain IRE1, hits give low values",0.99
same,normalized growth,"locus YHR094C, strain hxt1, hits give low values",0.992
same,normalized growth,"locus YHR129C, strain ARP1, hits give low values",0.968
same,normalized growth,"locus YHR142W, strain chs7, hits give low values",0.605 (active)
same,normalized growth,"locus YHR200W, strain rpn10, hits give low values",0.941
same,normalized growth,"locus YIL066C, strain RNR3, hits give low values",0.937
same,normalized growth,"locus YIL073C, strain SPO22, hits give low values",0.974
same,normalized growth,"locus YIL125W, strain kgd1, hits give low values",0.959
same,normalized growth,"locus YIR030C, strain dcg1, hits give low values",0.987
same,normalized growth,"locus YJL092W, strain hpr5, hits give low values",0.968
same,normalized growth,"locus YJL095W, strain BCK1 (second series), hits give low values",0.699 (active)
same,normalized growth,"locus YJL095W, strain BCK1, hits give low values",0.927 and 1.01
same,normalized growth,"locus YJL115W, strain asf1, hits give low values",0.996
same,normalized growth,"locus YJL129C, strain trk1, hits give low values",0.859 (active)
same,normalized growth,"locus YJL134W, strain LCB3, hits give low values",1.01
same,normalized growth,"locus YJL154C, strain vps35, hits give low values",0.983
same,normalized growth,"locus YJL164C, strain tpk1, hits give low values",0.753 (active)
same,normalized growth,"locus YJL166W, strain qcr8, hits give low values",0.669 (active)
same,normalized growth,"locus YJL168C, strain set2, hits give low values",0.986
same,normalized growth,"locus YJL187C, strain SWE1 (second series), hits give low values",0.986
same,normalized growth,"locus YJL187C, strain SWE1, hits give low values",0.833 (active)
same,normalized growth,"locus YJR043C, strain POL32, hits give low values",0.97
